# Laboratory results reported in PubChem BioAssay (NCATS).
# Results filed as inconclusive are left out. Entries that show only a call come without a potency. Values without a mark were called inactive. The source made the active and inactive calls. Calls follow the shape of the dose curve; as a rule, active = well fitted inhibition curve with a large enough effect; inconclusive = small, poorly fitted or top-dose-only effect; inactive = flat fitted curve, though single readings scatter.
# Experiments:
# [1] = qHTS profiling for inhibitors of Plasmodium falciparum proliferation (AID 504749); also: nearly all actives have a fitted effect of over 60% in size; conditions: P. falciparum in erythrocytes, SYBR Green DNA, 72 h
# Procedure, shortened: (§1)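 SYBR Green fluorescence (ex 485 nm, em 535 nm) reports parasite DNA after 72 h compound exposure of infected red cells at 0.3% parasitemia, 2.5% hematocrit; signal normalized to 0.29 uM artemisinin and vehicle wells.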
# 3D7 = assay: as above; conditions: P. falciparum in erythrocytes, SYBR Green DNA, 72 h; series mostly up to 28.7 µM
# Procedure, shortened: as §1
# 7G8 = assay: as above; conditions: P. falciparum in erythrocytes, SYBR Green DNA, 72 h; series mostly up to 28.7 µM
# Procedure, shortened: as §1
# AA1029 = assay: as above; conditions: P. falciparum in erythrocytes, SYBR Green DNA, 72 h; series mostly up to 28.7 µM
# Procedure, shortened: as §1
# AS120 = assay: as above; conditions: P. falciparum in erythrocytes, SYBR Green DNA, 72 h; series mostly up to 28.7 µM
# Procedure, shortened: as §1
# ATS189 = assay: as above; conditions: P. falciparum in erythrocytes, SYBR Green DNA, 72 h; series mostly up to 28.7 µM
# Procedure, shortened: as §1
# ATS95 = assay: as above; conditions: P. falciparum in erythrocytes, SYBR Green DNA, 72 h; series mostly up to 28.7 µM
# Procedure, shortened: as §1
# C2A = assay: as above; conditions: P. falciparum in erythrocytes, SYBR Green DNA, 72 h; series mostly up to 28.7 µM
# Procedure, shortened: as §1
# CP185 = assay: as above; conditions: P. falciparum in erythrocytes, SYBR Green DNA, 72 h; series mostly up to 28.7 µM
# Procedure, shortened: as §1
# CP191 = assay: as above; conditions: P. falciparum in erythrocytes, SYBR Green DNA, 72 h; series mostly up to 28.7 µM
# Procedure, shortened: as §1
# CP192 = assay: as above; conditions: P. falciparum in erythrocytes, SYBR Green DNA, 72 h; series mostly up to 28.7 µM
# Procedure, shortened: as §1
# CP194 = assay: as above; conditions: P. falciparum in erythrocytes, SYBR Green DNA, 72 h; series mostly up to 28.7 µM
# Procedure, shortened: as §1
# CP201 = assay: as above; conditions: P. falciparum in erythrocytes, SYBR Green DNA, 72 h; series mostly up to 28.7 µM
# Procedure, shortened: as §1
# CP203 = assay: as above; conditions: P. falciparum in erythrocytes, SYBR Green DNA, 72 h; series mostly up to 28.7 µM
# Procedure, shortened: as §1
# CP211 = assay: as above; conditions: P. falciparum in erythrocytes, SYBR Green DNA, 72 h; series mostly up to 28.7 µM
# Procedure, shortened: as §1
# CP215 = assay: as above; conditions: P. falciparum in erythrocytes, SYBR Green DNA, 72 h; series mostly up to 28.7 µM
# Procedure, shortened: as §1
# CP217 = assay: as above; conditions: P. falciparum in erythrocytes, SYBR Green DNA, 72 h; series mostly up to 28.7 µM
# Procedure, shortened: as §1
# CP237 = assay: as above; conditions: P. falciparum in erythrocytes, SYBR Green DNA, 72 h; series mostly up to 28.7 µM
# Procedure, shortened: as §1
# CP238 = assay: as above; conditions: P. falciparum in erythrocytes, SYBR Green DNA, 72 h; series mostly up to 28.7 µM
# Procedure, shortened: as §1
# [2] = at 28.7 µM (top of the series), parasite line A
# [3] = at 28.7 µM (top of the series), parasite line B
# Potency is read from the fitted curve at half-maximal effect.
compound,measurement,setting,value
CCCCCCCCCCCCCC[N+](C)(C)Cc1ccccc1,Potency,[1]; parasite line A,4.47 µM (active)
same,Potency,[1]; parasite line B,7.94 µM (active)
same,Potency,3D7,3.55 µM (active)
same,Potency,7G8,2.24 µM (active)
same,Potency,AA1029,6.31 µM (active)
same,Potency,AS120,7.08 µM (active)
same,Potency,ATS189,7.08 µM (active)
same,Potency,ATS95,7.08 µM (active)
same,Potency,C2A,3.98 µM (active)
same,Potency,CP185,6.31 µM (active)
same,Potency,CP191,2.51 µM (active)
same,Potency,CP192,6.75 µM (active)
same,Potency,CP194,6.75 µM (active)
same,Potency,CP201,7.57 µM (active)
same,Potency,CP203,6.01 µM (active)
same,Potency,CP211,4.26 µM (active)
same,Potency,CP215,5.36 µM (active)
same,Potency,CP217,5.62 µM (active)
same,Potency,CP237,5.62 µM (active)
same,Potency,CP238,7.08 µM (active)
Nc1ccc(C(=O)NCC(=O)O)cc1,"activity, negative = inhibition","[1]; at 12.8 µM (top of the series), parasite line A",7.06%
same,"activity, negative = inhibition","[1]; at 12.8 µM (top of the series), parasite line B",8.58%
same,Potency,3D7,inactive
same,Potency,7G8,inactive
same,Potency,AA1029,inactive
same,Potency,AS120,inactive
same,Potency,ATS189,inactive
same,Potency,ATS95,inactive
same,Potency,C2A,inactive
same,Potency,CP185,inactive
same,Potency,CP191,inactive
same,Potency,CP192,inactive
same,Potency,CP194,inactive
same,Potency,CP201,inactive
same,Potency,CP203,inactive
same,Potency,CP211,inactive
same,Potency,CP215,inactive
same,Potency,CP217,inactive
same,Potency,CP237,inactive
same,Potency,CP238,inactive
CCOc1ccccc1OCCN[C@H](C)Cc1ccc(OC)c(S(N)(=O)=O)c1,"activity, negative = inhibition",[1]; [2],7.23%
same,"activity, negative = inhibition",[1]; [3],1.02%
same,Potency,3D7,inactive
same,Potency,7G8,inactive
same,Potency,AA1029,inactive
same,Potency,AS120,inactive
same,Potency,ATS189,inactive
same,Potency,ATS95,inactive
same,Potency,C2A,inactive
same,Potency,CP185,inactive
same,Potency,CP191,inactive
same,Potency,CP192,inactive
same,Potency,CP194,inactive
same,Potency,CP201,inactive
same,Potency,CP203,inactive
same,Potency,CP211,inactive
same,Potency,CP215,inactive
same,Potency,CP217,inactive
same,Potency,CP237,inactive
same,Potency,CP238,inactive
COc1ccccc1N1CCN(CCCCNC(=O)c2ccc(-c3ccc(C(C)=O)cc3)cc2)CC1,"activity, negative = inhibition",[1]; [2],15.8%
same,"activity, negative = inhibition",[1]; [3],20.5%
same,Potency,3D7,inactive
same,Potency,7G8,12.6 µM (active)
same,Potency,AA1029,inactive
same,Potency,AS120,inactive
same,Potency,ATS189,inactive
same,Potency,ATS95,inactive
same,Potency,C2A,inactive
same,Potency,CP185,inactive
same,Potency,CP191,inactive
same,Potency,CP192,inactive
same,Potency,CP194,inactive
same,Potency,CP201,inactive
same,Potency,CP203,inactive
same,Potency,CP211,inactive
same,Potency,CP215,inactive
same,Potency,CP217,inactive
same,Potency,CP238,inactive
C#C[C@]1(O)CC[C@H]2[C@@H]3CCC4=Cc5oncc5C[C@]4(C)[C@H]3CC[C@@]21C,"activity, negative = inhibition",[1]; [2],-28.2%
same,"activity, negative = inhibition",[1]; [3],-11.7%
same,Potency,3D7,inactive
same,Potency,7G8,inactive
same,Potency,AA1029,inactive
same,Potency,AS120,inactive
same,Potency,ATS189,inactive
same,Potency,ATS95,inactive
same,Potency,C2A,inactive
same,Potency,CP185,inactive
same,Potency,CP191,inactive
same,Potency,CP192,inactive
same,Potency,CP194,inactive
same,Potency,CP201,inactive
same,Potency,CP203,inactive
same,Potency,CP211,inactive
same,Potency,CP215,inactive
same,Potency,CP217,inactive
same,Potency,CP237,inactive
same,Potency,CP238,inactive
CC(=O)Nc1ccc(OC(=O)c2ccccc2OC(C)=O)cc1,"activity, negative = inhibition",[1]; [2],-24.5%
same,"activity, negative = inhibition",[1]; [3],5.15%
same,Potency,3D7,inactive
same,Potency,7G8,inactive
same,Potency,AA1029,inactive
same,Potency,AS120,inactive
same,Potency,ATS189,inactive
same,Potency,ATS95,inactive
same,Potency,C2A,inactive
same,Potency,CP185,inactive
same,Potency,CP191,inactive
same,Potency,CP192,inactive
same,Potency,CP194,inactive
same,Potency,CP201,inactive
same,Potency,CP203,inactive
same,Potency,CP211,inactive
same,Potency,CP215,inactive
same,Potency,CP217,inactive
same,Potency,CP237,inactive
same,Potency,CP238,inactive
C[N+]1(CC2COC(c3ccccc3)(C3CCCCC3)O2)CCCCC1 (centres undefined),Potency,[1]; parasite line A,2.82 µM (active)
same,Potency,[1]; parasite line B,4.47 µM (active)
same,Potency,3D7,7.08 µM (active)
same,Potency,7G8,2.51 µM (active)
same,Potency,AA1029,5.01 µM (active)
same,Potency,AS120,7.08 µM (active)
same,Potency,ATS189,8.91 µM (active)
same,Potency,ATS95,6.31 µM (active)
same,Potency,C2A,10 µM (active)
same,Potency,CP185,5.01 µM (active)
same,Potency,CP191,5.62 µM (active)
same,Potency,CP192,4.78 µM (active)
same,Potency,CP194,6.01 µM (active)
same,Potency,CP201,10.7 µM (active)
same,Potency,CP203,4.78 µM (active)
same,Potency,CP211,4.78 µM (active)
same,Potency,CP215,5.36 µM (active)
same,Potency,CP217,8.91 µM (active)
same,Potency,CP237,7.08 µM (active)
same,Potency,CP238,7.08 µM (active)
c1ccc(-c2nc[nH]c2-c2ccccc2)cc1,"activity, negative = inhibition",[1]; [2],7.29%
same,"activity, negative = inhibition",[1]; [3],-4.58%
same,Potency,3D7,inactive
same,Potency,7G8,inactive
same,Potency,AA1029,inactive
same,Potency,AS120,inactive
same,Potency,ATS189,inactive
same,Potency,ATS95,inactive
same,Potency,C2A,inactive
same,Potency,CP185,inactive
same,Potency,CP191,inactive
same,Potency,CP192,inactive
same,Potency,CP194,inactive
same,Potency,CP201,inactive
same,Potency,CP203,inactive
same,Potency,CP211,inactive
same,Potency,CP215,inactive
same,Potency,CP217,inactive
same,Potency,CP237,inactive
same,Potency,CP238,inactive
NC(=O)c1ccccc1O,"activity, negative = inhibition",[1]; [2],4.99%
same,"activity, negative = inhibition",[1]; [3],15.1%
same,Potency,3D7,inactive
same,Potency,7G8,inactive
same,Potency,AA1029,inactive
same,Potency,AS120,inactive
same,Potency,ATS189,inactive
same,Potency,ATS95,inactive
same,Potency,C2A,inactive
same,Potency,CP185,inactive
same,Potency,CP191,inactive
same,Potency,CP192,inactive
same,Potency,CP194,inactive
same,Potency,CP201,inactive
same,Potency,CP203,inactive
same,Potency,CP211,inactive
same,Potency,CP215,inactive
same,Potency,CP217,inactive
same,Potency,CP237,inactive
same,Potency,CP238,inactive
CC(C)Cn1cnc2c1c(=O)n(C)c(=O)n2C,"activity, negative = inhibition",[1]; [2],-14.6%
same,"activity, negative = inhibition",[1]; [3],1.13%
same,Potency,3D7,inactive
same,Potency,7G8,inactive
same,Potency,AA1029,inactive
same,Potency,AS120,inactive
same,Potency,ATS189,inactive
same,Potency,ATS95,inactive
same,Potency,C2A,inactive
same,Potency,CP185,inactive
same,Potency,CP191,inactive
same,Potency,CP192,inactive
same,Potency,CP194,inactive
same,Potency,CP201,inactive
same,Potency,CP203,inactive
same,Potency,CP211,inactive
same,Potency,CP215,inactive
same,Potency,CP217,inactive
same,Potency,CP237,inactive
same,Potency,CP238,inactive
COc1ccc(/C=N/NC(=O)c2ccncc2)cc1OC,"activity, negative = inhibition",[1]; [2],6.74%
same,"activity, negative = inhibition",[1]; [3],9.47%
same,Potency,3D7,inactive
same,Potency,7G8,inactive
same,Potency,AA1029,inactive
same,Potency,AS120,inactive
same,Potency,ATS189,inactive
same,Potency,ATS95,inactive
same,Potency,C2A,inactive
same,Potency,CP185,inactive
same,Potency,CP191,inactive
same,Potency,CP192,inactive
same,Potency,CP194,inactive
same,Potency,CP201,inactive
same,Potency,CP203,inactive
same,Potency,CP211,inactive
same,Potency,CP215,inactive
same,Potency,CP217,inactive
same,Potency,CP237,inactive
same,Potency,CP238,inactive
CC(=O)Nc1ncc([N+](=O)[O-])s1,"activity, negative = inhibition",[1]; [2],11.2%
same,"activity, negative = inhibition",[1]; [3],9.19%
same,Potency,3D7,inactive
same,Potency,7G8,inactive
same,Potency,AA1029,inactive
same,Potency,AS120,inactive
same,Potency,ATS189,inactive
same,Potency,ATS95,inactive
same,Potency,C2A,inactive
same,Potency,CP185,inactive
same,Potency,CP191,inactive
same,Potency,CP192,inactive
same,Potency,CP194,inactive
same,Potency,CP201,inactive
same,Potency,CP203,inactive
same,Potency,CP211,inactive
same,Potency,CP215,inactive
same,Potency,CP217,inactive
same,Potency,CP237,inactive
same,Potency,CP238,inactive
Cc1nc(-c2ccc(Cl)cc2)oc1COC(C)(C)C(=O)O,"activity, negative = inhibition",[1]; [2],9.36%
same,"activity, negative = inhibition",[1]; [3],9.87%
same,Potency,3D7,inactive
same,Potency,7G8,inactive
same,Potency,AA1029,inactive
same,Potency,AS120,inactive
same,Potency,ATS189,inactive
same,Potency,ATS95,inactive
same,Potency,C2A,inactive
same,Potency,CP185,inactive
same,Potency,CP191,inactive
same,Potency,CP192,inactive
same,Potency,CP194,inactive
same,Potency,CP201,inactive
same,Potency,CP203,inactive
same,Potency,CP211,inactive
same,Potency,CP215,inactive
same,Potency,CP217,inactive
same,Potency,CP237,inactive
same,Potency,CP238,inactive
